PubChem BioAssay AID2315 (National Center for Advancing Translational Sciences (NCATS), 2010)
Screen size: about 290,000 compounds; about 27,000 (9.3%) were called active. No stated cut-off is given here; in the data, active means inhibition mostly above about 28% (no sharp cut-off); inactive means mostly below about 43%. The entries come from a sample that favours actives as a whole.

Assay: A qHTS for Small Molecule Inhibitors of Shiga Toxin; further: 0% is about no effect
Conditions: Vero cells, Shiga toxin protein synthesis inhibition reporter; at 38.7 µM, active compounds read high

Compound | inhibition
O=C(NC(=O)c1cc(OCC(F)(F)F)ccc1OCC(F)(F)F)Nc1ccccc1 | 27.7% (inactive)
CC(C)N(Cc1nc(-c2ccc3c(c2)OCO3)no1)CC1CCC(=O)N1 (stereo not given) | -4.06% (inactive)
Cc1[nH]c2ccccc2c1C(=O)CN1CC(C)CC(C)C1 (stereo not given) | -6.33% (inactive)
O=C(OC1CCOC1=O)c1ccc(-c2nc3ccccc3s2)s1 (stereo not given) | 38.6% (active)
COc1cccc(OCc2cc(C(=O)N3CCN(C(=O)c4ccco4)CC3)no2)c1 | 64.7% (active)
COc1ccc2c(C)cc3nnnn3c2c1 | -4.48% (inactive)
Cc1nn2c(NCCN(C)C)c3c(nc2c1-c1ccccc1)CCC3 | -1.35% (inactive)
O=C(NCCc1ccccc1)c1ccc(OCCOc2ccccc2)cc1 | -1.89% (inactive)
COc1ccc(-c2noc(-c3ccc(C)cc3)n2)cc1 | 79% (active)
CCOC(=O)c1ccccc1NC(=O)CSc1nc2ccccc2c(=O)[nH]1 | -5.65% (inactive)
COCCCNC(=O)Cc1ccc(-n2c(C)nc3cccnc32)cc1 | 1.73% (inactive)
COc1ccc(CCNC(=O)c2c(C)nn(-c3ccccc3)c2Cl)cc1 | 15.3% (inactive)
O=C(NCc1ccccc1Cl)C1CCN(c2ncnc3c2nc2n3CCCCC2)CC1 | -9.78% (inactive)
CC(=O)Nc1ccc(S(=O)(=O)NCC2CCC(C(=O)NCCc3ccccc3)CC2)cc1 (stereo not given) | 3.01% (inactive)
Brc1ccccc1C1Nc2cccc3cccc(c23)N1 | -2.7% (inactive)
CCOc1ccc(C2/C(=C(/O)c3ccc4c(c3)CC(C)O4)C(=O)C(=O)N2CCCn2ccnc2)cc1 (stereo not given) | 14.2% (inactive)
Cc1ccc(CN2CCN(c3ncccn3)CC2)c(C)c1 | 6.99% (inactive)
O=C(Nc1cccc(Cl)c1)C1CCCN(c2cnccn2)C1 (stereo not given) | -10.4% (inactive)
O=C(Nc1ccc2sc3ccccc3c(=O)c2c1)c1ccccc1Cl | 93.9% (active)
COc1cc(/C=C2/C(=O)ON=C2C)ccc1OCc1cccc(F)c1 | 55.1% (active)
O=C(Nc1ccc2c(c1)OCO2)C1CC(c2c(F)cccc2Cl)=NO1 (stereo not given) | 72.1% (active)
Cc1ccc2[nH]cc(CCNC(=O)C3CCCCC3)c2c1 | -0.198% (inactive)
CCN1C(=O)/C(=c2\s/c(=C3\Sc4ccccc4N3C)c(=O)n2C)N(C)C1=S | 40.9% (active)
O=C(Nc1ccncc1)Nc1ccc(F)cc1 | 30.2% (inactive)

Compound | inhibition
CC(=O)N1CC(=O)N(CC(=O)Nc2ccc(Br)cc2)C1=S | -1.67% (inactive)
CCOC(=O)c1cn[nH]c1NC(=S)Nc1ccccc1 | 57.1% (active)
CC(=O)Nc1ccc(NC(=O)[C@@H](NC(=O)c2cccc(C)c2)C(C)C)cc1 | -2.98% (inactive)
CN(C)CCN(C(=O)C1=COCCO1)c1nc2ccc(Cl)cc2s1 | 128% (active)
Cc1noc(C)c1COc1ccc2ccc(=O)oc2c1 | -4.36% (inactive)
Cc1ccc(-c2cc(C(=O)N3CCc4ccccc4C3)no2)cc1 | 46.6% (active)
CCOC(=O)N1CCN(C(=O)C(C)NC(=O)c2ccco2)CC1 (stereo not given) | -4.62% (inactive)
Cc1ccccc1C(=O)Nc1ccc(N2CCCCCC2)cc1 | 36.6% (inactive)
C=CCOc1nc2c(c(=O)n(C)c(=O)n2C)n1Cc1ccc(Cl)cc1Cl | -1.49% (inactive)
O=C(Nc1cccc(-c2nc3ncccc3o2)c1)c1ccco1 | 1.9% (inactive)
O=C(NC(=S)Nc1cccc(-c2ccc(CO)o2)c1)c1cccs1 | 127% (active)
CN(NS(=O)(=O)c1cccs1)c1ncc(C(F)(F)F)cc1Cl | -2.15% (inactive)
CCc1cc(=O)oc2c(C)c(OCC(=O)NCCN3CCOCC3)ccc12 | -2.76% (inactive)
NC(=O)COc1ccccc1C(=O)NC12CC3CC(CC(C3)C1)C2 | -4.22% (inactive)
Cc1ccc(CN(CC(=O)NC2CCCCC2)C(=O)c2csnn2)cc1 | -2.02% (inactive)
CC(C)(O)C#Cc1ccc(CN2CCC(CO)(CCc3ccccc3)CC2)cc1 | -5.12% (inactive)
Nc1nc(Nc2ccccc2)nc(NCCO)c1[N+](=O)[O-] | 16.8% (inactive)
Cc1cccc(NC(=S)N2CCC(c3nc4ccccc4s3)CC2)c1 | -9.34% (inactive)
COc1ccc(COC(=O)N/N=C(\C)CC(=O)Nc2ccc(Cl)cc2)cc1 | -3.95% (inactive)
COc1cccc(CNC(=O)CN(C)S(=O)(=O)c2ccc3c(c2)c(=O)n(C)c(=O)n3C)c1 | 18.4% (inactive)
Cc1cccc(OCc2ccc(C(=O)Nc3ccc(F)cc3)cc2)c1 | -8.13% (inactive)
O=C(Cc1ccccc1F)NC1CCSc2ccccc21 (stereo not given) | 8.44% (inactive)
Cc1ccc2nc(NC(=O)C3CCN(S(=O)(=O)c4ccc5c(c4)oc(=O)n5C)CC3)sc2c1 | -20.5% (inactive)
COc1ccccc1CSc1ncc(-c2ccc([N+](=O)[O-])cc2)[nH]1 | 54.5% (active)

Compound | inhibition
O=C(COc1ccc2c3c(c(=O)oc2c1)CCCC3)NCC(O)c1ccccc1 (stereo not given) | -3.53% (inactive)
COc1ccc(NS(=O)(=O)c2ccc(NC(C)=O)cc2)cc1OC | -6.59% (inactive)
Cc1ccc(S(=O)(=O)Cc2cc(-c3ccc(Cl)cc3)no2)cc1 | 8.79% (inactive)
COCCn1c(SCC(=O)Nc2cc(Cl)ccc2OC)nc2c(c1=O)SC(C)C2 (stereo not given) | 4.22% (inactive)
COc1ccccc1C(=O)Oc1ccc(N2C(=O)CCC2=O)cc1 | -6.4% (inactive)
O=c1c2c(-c3ccccc3)ccnc2[nH]n1-c1ccccc1 | 38.7% (inactive)
CCOCCCNC(=O)c1cn(CC(C)C)c(=O)c2c1c1ccccc1n2C | -4% (inactive)
CC(=O)[C@@]12O[C@@H]1C[C@H]1[C@@H]3CC[C@H]4C[C@@H](O)CC[C@]4(C)[C@H]3CC[C@@]12C | 33.3% (inactive)
Cc1ccc(NC(=O)C2CC(c3ccc(F)cc3)=NO2)cc1 (stereo not given) | -22.6% (inactive)
CCNC(=S)N(CCN(CC)CC)Cc1cc2cc3c(cc2[nH]c1=O)OCO3 | -7.63% (inactive)
Cc1cccc(CCNC(=O)Cn2ncc3c([nH]c4ccc(C)cc43)c2=O)c1 | 15.3% (inactive)
COc1ccc(NC(=O)COc2ccc(C(=O)c3ccc(F)cc3)cc2)cc1S(N)(=O)=O | -4.25% (inactive)
COc1ccc(CNC(=O)[C@H](Cc2c[nH]c3ccccc23)NC(C)=O)cc1OC | -6.62% (inactive)
CCc1c(C)nc(SCC(=O)NC2CCCC2)[nH]c1=O | -6.89% (inactive)
O=C(c1ccc(Cl)c(Cl)c1)N1CCCC1 | -12.2% (inactive)
CC(C)(C)c1ccc(C(CC(=O)O)NS(=O)(=O)Cc2ccccc2)cc1 (stereo not given) | 17% (inactive)
COc1ccc(NC(=O)C(C)N2c3cccc4cccc(c34)S2(=O)=O)c(OC)c1 (stereo not given) | -11.7% (inactive)
N#CC1=C(N)Oc2c(sc3ccccc23)C1c1ccco1 (stereo not given) | 139% (active)
Cc1nc(-c2ccccc2)sc1-c1nc(-c2ccccc2)ncc1S(=O)(=O)c1ccccc1 | -10.1% (inactive)
Cc1ccc2c(c1)N(CC(=O)NCCc1ccc(Cl)cc1)C(=O)c1cccnc1O2 | 4.91% (inactive)
Cc1nc(-c2ccccc2)sc1C(=O)/C=C/N(C)C | 127% (active)
CC(=O)N/C(=N/c1nc(C)cc(C)n1)Nc1ccc(F)cc1F | -13.6% (inactive)
COc1ccc(C2NC(=O)N(C)C(C)=C2[N+](=O)[O-])cc1 (stereo not given) | -11.1% (inactive)
O=C(Nc1nnc(-c2ccc(Cl)cc2)o1)c1ccccc1Br | 16.2% (inactive)

Compound | inhibition
O=C(C1CCCN(S(=O)(=O)c2ccccc2)C1)N1CCN(c2ccc(F)cc2)CC1 (stereo not given) | -6.64% (inactive)
CC(=O)c1ccc(N2CCN(C(=O)CCc3ccccc3)CC2)cc1 | 14.3% (inactive)
Cc1cc(O)c(NC(=O)c2ccc(C)c([N+](=O)[O-])c2)cc1C | 57.7% (active)
CCOc1ccc2nc(Cl)c(C3CC(c4ccccc4)=NN3C(=O)c3cccs3)cc2c1 (stereo not given) | -5.57% (inactive)
CC(C)CC(O)C1CCN(C(=O)CCc2nnc(-c3ccc4c(c3)OCO4)o2)CC1 (stereo not given) | -6.93% (inactive)
COc1ccc(-c2noc(CNC(=O)C(C)Oc3ccccc3)n2)cc1 (stereo not given) | 11.6% (inactive)
CCc1ccc(Oc2coc3cc(O)ccc3c2=O)cc1 | 57.1% (active)
O=C(Cc1ccc(Br)cc1)NCCN1CCOCC1 | -10.9% (inactive)
CCC(=O)N1CCN(c2ccccc2NC(=O)COc2cccc(C)c2C)CC1 | -4.98% (inactive)
Fc1cc(F)c2nc(N3CCOCC3)sc2c1 | 87.4% (active)
COC(=O)c1ccc2ccccc2c1OC1OC(CO)C(O)C(O)C1NC(C)=O (stereo not given) | -11.3% (inactive)
NC(=O)C1CC(=O)N(c2ccc(OCC(=O)NCc3ccccc3)cc2)C1 (stereo not given) | -19.2% (inactive)
CC(=NCc1ccco1)C1=C(O)c2ccccc2C1=O | 31.2% (inactive)
COC(=O)Cc1ccc(NC(=S)NCc2ccccc2)cc1 | -2.18% (inactive)
CCC(O)C1CCN(Cc2cn(-c3ccc(OC)cc3)nc2-c2cccc(F)c2)CC1 (stereo not given) | 50.9% (inactive)
Cc1ccc(-c2ccnc3[nH]n(-c4ccccc4)c(=O)c23)cc1 | 17.7% (inactive)
Cc1nn(C(C)(C)C)c(OC(=O)CC(C)C)c1S(=O)(=O)c1ccccc1 | -3.07% (inactive)
Cc1ccc(S(=O)(=O)N(Cc2ccccc2)c2ccccn2)cc1[N+](=O)[O-] | 5.85% (inactive)
COC(=O)c1ccc(C(=O)NC2CC(C)(C)Cc3c2cnn3-c2ccc(F)cc2)nc1 (stereo not given) | 19.8% (inactive)
Cc1cc(=O)[nH]c(N/N=C/c2ccc3c(c2)OCCO3)n1 | 44.5% (active)
Cc1cccc(C(=O)Nc2nnc(S(=O)(=O)N3CCCCCC3)s2)c1 | 13.6% (inactive)
COc1ccc2oc(C(=O)NCc3ccco3)c(C)c2c1 | 57% (active)
COc1cc(CNCc2ccc(OC)c3ccccc23)cc(OC)c1OC | -2.52% (inactive)
